Experimental findings from patent US20060193821, “Aptamers to the human IL-12 cytokine family and their use as autoimmune disease therapeutics” (published 2006) are described below.

IL-12 (human, p35/p40 heterodimer), sequence (P29459 23-219, chain 1 of 2): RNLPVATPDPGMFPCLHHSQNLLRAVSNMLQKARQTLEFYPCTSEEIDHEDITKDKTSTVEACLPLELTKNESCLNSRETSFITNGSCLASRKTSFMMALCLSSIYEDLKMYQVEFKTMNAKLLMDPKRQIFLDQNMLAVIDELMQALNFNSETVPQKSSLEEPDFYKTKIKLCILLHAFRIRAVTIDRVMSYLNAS
IL-12 (human, p35/p40 heterodimer), sequence (P29460 23-328, chain 2 of 2): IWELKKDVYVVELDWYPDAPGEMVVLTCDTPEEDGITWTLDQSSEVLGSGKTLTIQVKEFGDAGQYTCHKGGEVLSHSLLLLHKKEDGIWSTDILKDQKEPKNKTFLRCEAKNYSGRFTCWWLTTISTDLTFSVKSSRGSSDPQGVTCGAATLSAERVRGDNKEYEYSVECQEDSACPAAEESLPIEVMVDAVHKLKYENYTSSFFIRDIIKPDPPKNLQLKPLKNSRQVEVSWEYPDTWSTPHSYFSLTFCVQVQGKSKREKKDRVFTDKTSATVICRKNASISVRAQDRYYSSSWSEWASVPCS

This assay concerns the target IL-12 (human, p35/p40 heterodimer) (Homo sapiens, UniProt P29459;P29460 SEQ:57-253,SEQ:23-328). Kind of assay: competition; fold specificity for IL-23 over IL-12; 250 nM IL-12, saturation re-analysis of competition data. To be noted: G4; XNA; deoxy A and G, 2'-OMe C and U. On the procedure: Several of the minimized constructs from the dRmY Selection 2 were also assayed in a competition format in which cold aptamer was titrated and competed away trace ³²P ATP labeled aptamer In the competition assay, the [IL-23] was held constant, the [trace labeled aptamer] was held constant, and the [unlabeled aptamer] was varied. The KD was calculated by fitting the following equation to the data: Fraction aptamer bound=amplitude*([aptamer]/(KD+[aptamer]))+background binding.
The competitive binding data was re-analyzed in a saturation binding experiment where the concentration of ligand (aptamer) was varied and the concentration of receptor ([…]) was held constant and the [bound aptamer] was plotted versus the [total input aptamer].
On to ACAGGCAAGUAAUUGGGGAGUGCGGGCGGGGUGU, for which the binding signal is 33 fold.
